According to PubChem BioAssay AID492948 (National Center for Advancing Translational Sciences (NCATS), 2010):
Results filed as inconclusive are left out. The source made the active and inactive calls. Calls follow the shape of the dose curve; as a rule, active = well fitted activation curve with a large enough effect; inconclusive = small, poorly fitted or top-dose-only effect; inactive = no such curve, though single readings can be large or run the other way.
Potency is read from the fitted curve at half-maximal effect.

Experiment: qHTS Assay for Agonists of the Relaxin Receptor RXFP1: V1B Hit Validation;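 also: counter-screen in HEK293 cells expressing V1B rather than RXFP1 for selectivity; nearly all actives have a fitted effect of over 65% in size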;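 as to activation: cAMP accumulation with PDE4 inhibitor Ro 20-1724 present during compound exposure; 0% = buffer alone basal and 100% = 29 nM porcine relaxin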
Conditions: HEK293 V1B cells, cAMP TR-FRET, 30 min; series mostly up to 115 µM; activation: at the top concentration
Outline: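 Cells: HEK293, 2000/well. Cpd 30 min, 37C, 5% CO2, + PDE4 inhibitor Ro 20174. Lyse, HTRF cAMP, 30 min RT. Norm: buffer = 0%, porcine relaxin 29 nM = 100%.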
With `CCC(=O)Nc1ccc(NC(=O)CSc2nc3c(c(=O)n(C)c(=O)n3C)n2CC)cc1` the Potency was 38.9 µM (active).
For `O=C(Nc1ccccc1C(=O)Nc1ccccc1C(=O)NCc1ccco1)c1ccco1`, the Potency was “inactive”.
With `COc1cc(-c2nnc(SCC(=O)N(C)C3CCS(=O)(=O)C3)o2)cc(OC)c1OC` (stereo unspecified) the “activation” value was 6.32% [at 44.9 µM] (inactive).
For `CC[n+]1ccc(/C=C/c2ccc(N(C)C)cc2)c2ccccc21`, the “activation” value was -21.1% (inactive).
With `COc1ccc(CNC(=O)CN2C(=O)NC(C)(c3cccc(Br)c3)C2=O)cc1` (stereo unspecified) the “activation” value was 1.48% (inactive).
In the case of `Cc1cc(Br)c2nc3c(c(C(=O)O)c2c1)CCCCC3`, the Potency is reported as 1.54 µM (active).
In the case of `CC(=O)C1C(c2ccccc2)c2c(noc2C)CC1(C)O` (stereo unspecified), the “activation” value is reported as -3.38% (inactive).
In the case of `CCN(CC)S(=O)(=O)c1ccc(N2CCOCC2)c(NC(=O)c2cccc(C#N)c2)c1`, the Potency is reported as 47.3 µM (active).
For `COc1ccc(S(=O)(=O)Nc2ccccn2)c(C)c1C`, the “activation” value was 5.21% [at 44.9 µM] (inactive).
In the case of `Cn1c2ccccc2c2nnc(SCC(=O)Nc3cccc(C(=O)O)c3)nc21`, the Potency is reported as 21.9 µM (active).
For `CCOc1ccc2cc(C#N)c(SCC(=O)NC(C)CC)nc2c1` (stereo unspecified), the Potency was 5.48 µM (active).
For `CCN(c1ccccc1)S(=O)(=O)c1ccc(OC)c(NC(=O)C2CC(=O)N(Cc3ccccc3)C2)c1` (stereo unspecified), the “activation” value was -0.441% (inactive).
For `CCOC(=O)N1CCN(S(=O)(=O)c2c(C)nc3scc(C)n3c2=O)CC1`, the Potency was 24.5 µM (active).
With `O=c1oc2cc(O)c(Cl)cc2c2ccccc12` the Potency was 6.9 µM (active).
In the case of `CCN(CC)S(=O)(=O)c1ccc2c(c1)nc(SCc1nc3ccsc3c(=O)[nH]1)n2CC`, the Potency is reported as 0.245 µM (active).
With `NS(=O)(=O)c1ccc(CCNC(=O)C2CCN(c3ncnc4c3nc3n4CCCCC3)CC2)cc1` the Potency was 38.9 µM (active).
